# Assay outcomes (PubChem BioAssay)
# Compounds with a hit are over-represented: about 19% of the library has one in this group of screens.
# Pf growth 48h: P. falciparum growth inhibition at 48 hours (one generation); 310,000 tested, 5.9% active; Potency, µM (doses to about 28.7 µM), for the others: top-dose activity change, negative = inhibition, usual class: inhibitors; P. falciparum luciferase growth in erythrocytes, 48 h; further: potency means the concentration at half of the fitted maximal effect; on the % scale 0 is the no-effect control and ±100 the full control effect
#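 First compound was added to culture medium, then infected red cells at 0.1% parasitemia and 2% hematocrit (final). After incubation at 37 C under 5% CO2, luciferase detection reagent was dispensed and light output recorded.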
# Shiga inhibitor: inhibitors of Shiga toxin in Vero cells; inhibition, % at 38.7 µM; 290,000 tested, 9.2% active; Vero cells, Shiga toxin protein synthesis inhibition reporter; in the data active means inhibition mostly above about 28%, no sharp cut-off; inactive means mostly below about 43%; further: 0% is about no effect
# SARS PLP yeast: inhibitors of SARS-CoV papain-like protease in yeast; S. cerevisiae expressing SARS-CoV PLpro, growth rescue; Potency, µM (top dose mostly 32.9 µM), for the others: top-dose activity, positive = growth rescue, actives largely listed as activators; 330,000 tested, 0.19% active; calls by dose curve; further: potency means the concentration at half of the fitted maximal effect; 0% is about no effect; nearly all actives have a fitted effect of over 55% in size
# CHX counter: counter-screen for Shiga toxin inhibitors: cycloheximide protein synthesis inhibition; cell reporter, cycloheximide protein synthesis inhibition counterscreen; max response, %; 300,000 tested, 12% active; AID 2314; in the data active means max response mostly above about 13%, no sharp cut-off; inactive means mostly below about 14%; further: read at 38.3 µM for the half of the compounds with a filed dose; 0% is about no effect
# Pf growth 96h: P. falciparum growth inhibition at 96 hours; P. falciparum luciferase reporter growth, 96 h; Potency, µM (titrated, usually from 28.7 µM), for the others: top-dose activity change, negative = inhibition, usual class: inhibitors; 320,000 tested, 6.9% active; AID 504834; further: potency means the concentration at half of the fitted maximal effect; on the % scale 0 is the no-effect control and ±100 the full control effect
#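 Delayed-death screen, second-generation endpoint: infected erythrocytes, 2% hematocrit, 0.05% parasitemia final; 96 hours at 37 C, 5% CO2; luciferase detection reagent; luminescence decrease equals reduced growth.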
# AMA1 RON2 block: inhibitors of Plasmodium falciparum AMA1-RON2 interaction | AlphaScreen AMA1-biotinylated RON2 peptide binding | 360,000 tested, 0.2% active | Potency, µM (top dose mostly 58.2 µM), inactives show at the top dose activity change, negative = inhibition, actives largely listed as inhibitors | AID 720542;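 further: potency means the concentration at half of the fitted maximal effect; 0% = vehicle wells and -100% = peptide control; nearly all actives have a fitted effect of over 45% in size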
#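 AMA1 (3D7) with his tag at 25 nM final met compounds first, then biotinylated RON2 peptide at 25 nM; detection used donor plus acceptor beads, 10 µg/mL apiece, read by AlphaScreen after 30 min at room temperature.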
# * = called active by the depositor; i = inactive; ? = inconclusive; · = no result shown; [ ] = remark or other dose. Unless noted, the call rests on the fitted dose curve; in most records, active means well fitted curve in the direction sought with a large enough effect; inconclusive means small, poorly fitted or top-dose-only effect, or another doubt; inactive means no such curve, though single readings can be large; an effect the other way counts as inactive or inconclusive.
SMILES,Pf growth 48h,Shiga inhibitor,SARS PLP yeast,CHX counter,Pf growth 96h,AMA1 RON2 block
Cc1cc(C)c(NC(=O)CNC(=O)c2ccccc2OCc2c(C)noc2C)c(C)c1,18.7%,·,3.4%,·,1.3%,-9.8%
COc1ccc(-c2oc3ccccc3c2C(=O)OCc2ccc([N+](=O)[O-])cc2)cc1,21.1%,-4.2,0.1%,0.9,33.8%,0.8%
CNC(=O)C(=O)N/N=C/c1ccc(Br)cc1,8.2%,72.5,-0.7%,11.2,24.7%,2.7%
COc1cc(-c2nnc(SCC(=O)NC3CCS(=O)(=O)C3)o2)cc(OC)c1OC (stereo unspecified),10.5%,-2.8,0.8%,0.3,10.1%,4.6%
CCOCCn1c(=O)c2c(nc3n2CCCN3Cc2ccccc2)n(C)c1=O,-22.4%,-1.3,-2.1%,-1.1,?,-5.3%
COc1cc(OC)c(CN2CCCCCCC2)cc1Br,·,-3.7,-1.6%,1.4,13.1µM*,-7.5%
CCOC(=O)C1=C(C)N=c2s/c(=C/c3ccccc3)c(=O)n2C1c1ccc(OC)c(OC)c1 (stereo unspecified),?,-8.5,3.3%,-3.5,?,-3.2%
N#CCCN/N=C(\Cc1nc2ccccc2[nH]1)c1ccccc1,·,39.2,-3.3%,18.9,?,42.4%
Cc1cnc(NC(=O)c2sc3ccccc3c2Cl)s1,234.9%,63.5*,7.3%,57.2*,208.3%,81.9%
COc1ccc(C(=O)NC(C(=O)OCC(=O)Nc2sccc2C(N)=O)C(C)C)cc1 (stereo unspecified),11.7µM*,·,5.2%,·,-14.8%,5.6%
CCOc1cccc(C(=O)NC(=S)Nc2cccc(C)c2)c1,45.6%,65.5*,?,8.9,?,16.3%
O=C(Nc1ccccc1)Nc1cc(Cl)cc(Cl)c1,·,39.5,-24.5%,25.5,·,5.0%
Clc1ccc2c(c1)C1OCCC1C(c1ccco1)N2 (stereo unspecified),93.2%,65.7*,-7.2%,26.4*,-1.2%[5.75 µM],14.9%
Cc1cc(C(=O)CSc2ccc(Cl)cc2)cc(C)c1OC(=S)N(C)C,·,89.8*,3.4%,35.6*,?,-8.5%
CCCC(=O)NCC(c1cccs1)S(=O)(=O)c1ccc(Cl)cc1 (stereo unspecified),-21.4%,6.8,0.2%,5.9,2.62µM*,11.7%
COc1cc2c(cc1OC)C(C)N(CC(=O)Nc1ccc(S(=O)(=O)N3CCCC3)cc1)CC2 (stereo unspecified),11.7µM*,10.9,-7.3%,-2.1,?,-14.1%
COc1ccc(CNC(=O)Cn2nc([N+](=O)[O-])c(Br)c2C)cc1OC,?,-3.1,-0.2%,0.8,15.0%,-2.7%
O=C(c1ccc2c3n(nc2c1)-c1ccccc1CO3)N1CCCCC1,229.7%,80.0*,-15.9%,28.9*,-21.0%,-3.6%
COc1cccc(NC(=O)NCc2ccccc2F)c1,147.4%,97.0*,0.0%,40.1*,-22.5%,5.7%
O=C(Nc1cccc(Br)c1)c1cc2ccccc2o1,311.3%,105.6*,-25.9%,91.8*,i,1.8%
Cc1cccc([N+](=O)[O-])c1,35.9%,·,-13.2%,·,40.6%,8.9%
NC(=O)CC(NC(=O)c1ccccc1)c1ccc(NCc2ccc(F)c(F)c2)c([N+](=O)[O-])c1 (stereo unspecified),?,-3.3,1.9%,-2.7,?,-8.6%
Cc1ccc(N(CCC#N)C(=O)COC(=O)c2ccccn2)cc1,-7.0%,-2.2,-2.8%,-1.9,39.2%,18.9%
CN(C(=O)c1ccc(NC(=O)Cc2ccc(NC(=O)C3CCN(C(=O)C4CCC4)CC3)cc2)cc1)C1CC1,?,·,4.9%,·,9.28µM*,-29.8%
C/C=C/c1ccc2c(c1)O[C@H](CN(C)CC1CCOCC1)[C@@H](C)CN([C@H](C)CO)S2(=O)=O,·,·,·,·,·,8.6%
SMILES,Pf growth 48h,Shiga inhibitor,SARS PLP yeast,CHX counter,Pf growth 96h,AMA1 RON2 block
COc1cc(CN(C(=O)c2ccco2)C2CCS(=O)(=O)C2)cc(OC)c1OC (stereo unspecified),6.5%,0.4,12.0%,-6.7,87.5%,-1.2%
O=C(OCc1ccc(COC(=O)c2cccnc2Cl)cc1)c1cccnc1Cl,31.7%,-5.9,-0.8%,-1.3,12.7%,0.9%
CC(C)(C)NC(=S)N/N=C/c1c(Cl)cccc1Cl,3.7µM*,-1.0,0.5%,8.6,2.94µM*,67.9%
Cc1cccc(NC(=O)c2ccc3c(c2)OCCO3)c1C,109.7%,109.1*,1.8%,47.0*,-8.7%,10.5%
CCc1ccc(NC(=O)CSc2ccccn2)cc1,59.2%,64.1,-1.2%,40.3*,-27.5%,-11.1%
CC(=O)OCC(=O)c1c[nH]c2ccccc12,18.0%,19.5,-9.8%,13.2,0.3%,-5.0%
Cc1[nH]c2ccccc2c1C(=O)C(=O)N1CCCc2ccccc21,?,63.7*,-37.9%,50.1*,10.4µM*,7.9%[2.32 µM]
COc1c(/C=N/NC(=O)c2ccccc2O)c(CCN(C)C(C)=O)cc2c1OCO2,32.3%,56.5*,-18.5%,16.1*,0.6%,5.3%[11.6 µM]
O=C(O)C1C2CCC1C(O)C2 (stereo unspecified),·,·,·,·,·,13.8%
CCOC(=O)c1[nH]c(C)c(C(=O)OCC(=O)N2CC(=O)Nc3ccccc32)c1C,?,25.9,-1.1%,-2.1,9.28µM*,-17.2%
CCc1ccc(C(=O)CSc2nc(N)cc(=O)[nH]2)cc1,83.1%,-16.9,8.6%,0.9,10.4µM*,0.2%
COc1ccc(C(C#N)=Cc2cccc(OC)c2OC)cc1,·,·,·,·,·,83.8%
Cc1cc(C)c(S(=O)(=O)c2c(C)cccc2C)c(OCC(C)C)n1,11.7µM*,-29.7,-25.9%,6.0,11.7µM*,23.2%
C#CCOCCOCCOCCNc1nc(N2CCN(C(=O)CCCCCCCCCCNC(=O)Cn3cc(C[C@@H](C)O)nn3)CC2)nc(N2CCN(C(=O)CCCCCCCCCCNC(=O)Cn3cc(C[C@@H](C)O)nn3)CC2)n1,0.131µM*,·,-1.0%,·,0.0828µM*,?
Cc1ccsc1C(=O)OCC(=O)Nc1sccc1C(N)=O,105.3%,64.8*,-5.5%,42.3*,275.0%,-4.5%
COc1ccc(CNC(=O)c2noc3c2CCCC3)cc1,46.8%,113.6*,11.1%,28.2*,3.2%,5.5%
COc1ccc(CCC(=O)Nc2nnc(C(F)(F)F)s2)cc1,?,-32.5,14.2%,-2.1,14.7µM*,-10.1%
C=CCn1cnc2c(sc3nc(C)cc(C)c32)c1=O,45.5%,21.6,-7.7%,13.3,42.3%,-3.1%
Cc1onc(-c2ccccc2)c1CNC(=O)Nc1cccc(Cl)c1,-155.4%,-5.2,-0.3%,-1.0,9.28µM*,3.7%
COC(=O)C1(C)NC(c2ccc(F)cc2)C2C(=O)N(c3ccc(C)cc3)C(=O)C21 (stereo unspecified),-0.6%,16.0,-7.0%,-0.9,2.33µM*,-0.1%
CC1CN(CC(=O)NCc2ccc(Cl)cc2)CC(C)O1 (stereo unspecified),5.9%,3.0,2.5%,1.4,18.7%,57.8%
CC(=O)N1c2ccc(S(=O)(=O)N3CCCC3)cc2CC1C(=O)NCc1ccccc1F (stereo unspecified),-5.3%,-1.8,1.9%,-0.8,?,-7.9%
